# Article PMC11006913
# Numbering of substitutions follows the chain as printed.
# Legend:
# Experiment in all cases: PBM; 200 nM protein, PBS
# Conditions in all cases: dsDNA, one strand shown
# [1] = molecular target: HOXB4 (Homo sapiens, UniProt P17483 148-234)
# [2] = molecular target: HOXB9 (Homo sapiens, UniProt P17482 171-250, T197M)
# [3] = molecular target: HOXB9 (Homo sapiens, UniProt P17482 171-250)
# [4] = molecular target: HOXB4 (Homo sapiens, UniProt P17483 148-234, V174I)
# [5] = molecular target: HOXB9 (Homo sapiens, UniProt P17482 171-250, R186Q)
# [6] = molecular target: T1, SIX6 (Homo sapiens, UniProt O95475 114-200, L167I)
# T1 sequence: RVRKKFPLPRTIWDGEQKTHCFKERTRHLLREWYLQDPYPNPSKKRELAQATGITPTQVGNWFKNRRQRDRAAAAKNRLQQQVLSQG
# [7] = molecular target: T2, SIX6 (Homo sapiens, UniProt O95475 114-200, L143V)
# T2 sequence: T1 sequence with L30V, I54L
# [8] = molecular target: T3, SIX6 (Homo sapiens, UniProt O95475 114-200, H141N)
# T3 sequence: T1 sequence with H28N, I54L
# [9] = molecular target: T4, SIX6 (Homo sapiens, UniProt O95475 114-200, T165P)
# T4 sequence: T1 sequence with T52P, I54L
# [10] = molecular target: T5, SIX6 (Homo sapiens, UniProt O95475 114-200, L167M)
# T5 sequence: T1 sequence with I54M
# [11] = molecular target: T6, SIX6 (Homo sapiens, UniProt O95475 114-200, L143M)
# T6 sequence: T1 sequence with L30M, I54L
# [12] = molecular target: T7, SIX6 (Homo sapiens, UniProt O95475 114-200, L143I)
# T7 sequence: T1 sequence with L30I, I54L
# [13] = molecular target: T8, SIX6 (Homo sapiens, UniProt O95475 114-200, T165G)
# T8 sequence: T1 sequence with T52G, I54L
# [14] = molecular target: T9, SIX6 (Homo sapiens, UniProt O95475 114-200, T139Q)
# T9 sequence: T1 sequence with T26Q, I54L
# [15] = molecular target: T10, SIX6 (Homo sapiens, UniProt O95475 114-200, T165A)
# T10 sequence: T1 sequence with T52A, I54L
# [16] = molecular target: T11, SIX6 (Homo sapiens, UniProt O95475 114-200, L167V)
# T11 sequence: T1 sequence with I54V
# [17] = molecular target: T12, SIX6 (Homo sapiens, UniProt O95475 114-200)
# T12 sequence: T1 sequence with I54L
# [18] = molecular target: T13, SIX6 (Homo sapiens, UniProt O95475 114-200, T165I)
# T13 sequence: T1 sequence with T52I, I54L
# [19] = molecular target: T14, VENTX (Homo sapiens, UniProt O95231 78-163, R121Q)
# T14 sequence: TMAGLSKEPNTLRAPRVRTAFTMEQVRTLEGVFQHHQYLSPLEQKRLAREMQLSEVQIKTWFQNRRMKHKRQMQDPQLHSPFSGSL
# [20] = molecular target: HOXA4 (Homo sapiens, UniProt Q00056 201-287, W262R)
# [21] = molecular target: T15, VENTX (Homo sapiens, UniProt O95231 78-163)
# T15 sequence: T14 sequence with Q44R
# [22] = molecular target: T16, VENTX (Homo sapiens, UniProt O95231 78-163, Y115F)
# T16 sequence: T14 sequence with Y38F, Q44R
# [23] = molecular target: HOXA2 (Homo sapiens, UniProt O43364 129-215, R185T)
# [24] = molecular target: HOXA4 (Homo sapiens, UniProt Q00056 201-287, R217L)
# [25] = molecular target: SHOX (Homo sapiens, UniProt O15266 103-189, R173C)
# [26] = molecular target: HOXA2 (Homo sapiens, UniProt O43364 129-215, R185K)
# [27] = molecular target: HOXA4 (Homo sapiens, UniProt Q00056 201-287)
# [28] = molecular target: VAX1 (Homo sapiens, UniProt Q5SQQ9 86-172)
# [29] = molecular target: VAX1 (Homo sapiens, UniProt Q5SQQ9 86-172, T142I)
# [30] = molecular target: HOXA2 (Homo sapiens, UniProt O43364 129-215, Y150S)
# [31] = molecular target: HOXA4 (Homo sapiens, UniProt Q00056 201-287, W262F)
# [32] = molecular target: HOXA2 (Homo sapiens, UniProt O43364 129-215)
# [33] = molecular target: VAX1 (Homo sapiens, UniProt Q5SQQ9 86-172, K157R)
# [34] = molecular target: HOXA7 (Homo sapiens, UniProt P31268 116-202)
# [35] = molecular target: HOXB6 (Homo sapiens, UniProt P17509 132-218, K202E)
# [36] = molecular target: HOXA7 (Homo sapiens, UniProt P31268 116-202, W177C)
# [37] = molecular target: HOXB6 (Homo sapiens, UniProt P17509 132-218)
# Chain of HOXB6 (Homo sapiens, UniProt P17509 132-218) (P17509 132-218): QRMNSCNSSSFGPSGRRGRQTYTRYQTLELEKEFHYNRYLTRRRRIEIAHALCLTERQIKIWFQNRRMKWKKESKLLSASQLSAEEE
# Chain of HOXB4 (Homo sapiens, UniProt P17483 148-234) (P17483 148-234): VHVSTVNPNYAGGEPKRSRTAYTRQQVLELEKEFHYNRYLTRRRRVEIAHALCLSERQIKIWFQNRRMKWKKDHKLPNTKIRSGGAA
# Chain of HOXB4 (Homo sapiens, UniProt P17483 148-234, V174I) (P17483 148-234 V174I): as the sequence (P17483 148-234) above, with V27I counted along it
# Chain of HOXB9 (Homo sapiens, UniProt P17482 171-250, T197M) (P17482 171-250 T197M): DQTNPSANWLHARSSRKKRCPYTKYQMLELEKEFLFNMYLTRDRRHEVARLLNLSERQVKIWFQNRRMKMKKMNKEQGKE
# Chain of HOXB9 (Homo sapiens, UniProt P17482 171-250, R186Q) (P17482 171-250 R186Q): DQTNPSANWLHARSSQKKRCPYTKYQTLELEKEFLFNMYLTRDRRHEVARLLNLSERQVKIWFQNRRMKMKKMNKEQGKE
# Chain of VAX1 (Homo sapiens, UniProt Q5SQQ9 86-172) (Q5SQQ9 86-172): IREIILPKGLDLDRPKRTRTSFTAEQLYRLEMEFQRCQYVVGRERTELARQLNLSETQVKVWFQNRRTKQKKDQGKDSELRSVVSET
# Chain of HOXA4 (Homo sapiens, UniProt Q00056 201-287) (Q00056 201-287): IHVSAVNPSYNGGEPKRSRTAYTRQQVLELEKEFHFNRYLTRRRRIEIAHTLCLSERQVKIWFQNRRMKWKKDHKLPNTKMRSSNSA
# Chain of VAX1 (Homo sapiens, UniProt Q5SQQ9 86-172, K157R) (Q5SQQ9 86-172 K157R): as the sequence (Q5SQQ9 86-172) above, with K72R counted along it
# Chain of HOXA4 (Homo sapiens, UniProt Q00056 201-287, W262F) (Q00056 201-287 W262F): as the sequence (Q00056 201-287) above, with W62F counted along it
# Chain of HOXB9 (Homo sapiens, UniProt P17482 171-250) (P17482 171-250): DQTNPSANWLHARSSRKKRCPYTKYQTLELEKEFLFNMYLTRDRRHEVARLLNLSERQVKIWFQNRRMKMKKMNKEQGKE
# Chain of VAX1 (Homo sapiens, UniProt Q5SQQ9 86-172, T142I) (Q5SQQ9 86-172 T142I): as the sequence (Q5SQQ9 86-172) above, with T57I counted along it
# Chain of HOXA4 (Homo sapiens, UniProt Q00056 201-287, W262R) (Q00056 201-287 W262R): as the sequence (Q00056 201-287) above, with W62R counted along it
# Chain of HOXA4 (Homo sapiens, UniProt Q00056 201-287, R217L) (Q00056 201-287 R217L): as the sequence (Q00056 201-287) above, with R17L counted along it
# Chain of HOXA2 (Homo sapiens, UniProt O43364 129-215, Y150S) (O43364 129-215 Y150S): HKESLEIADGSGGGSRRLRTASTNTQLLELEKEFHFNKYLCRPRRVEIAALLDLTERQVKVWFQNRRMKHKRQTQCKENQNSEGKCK
# Chain of HOXA2 (Homo sapiens, UniProt O43364 129-215) (O43364 129-215): as the sequence (O43364 129-215 Y150S) above, with S22Y counted along it
# Chain of HOXB6 (Homo sapiens, UniProt P17509 132-218, K202E) (P17509 132-218 K202E): as the sequence (P17509 132-218) above, with K71E counted along it
# Chain of HOXA2 (Homo sapiens, UniProt O43364 129-215, R185T) (O43364 129-215 R185T): as the sequence (O43364 129-215 Y150S) above, with S22Y, R57T counted along it
# Chain of HOXA2 (Homo sapiens, UniProt O43364 129-215, R185K) (O43364 129-215 R185K): as the sequence (O43364 129-215 Y150S) above, with S22Y, R57K counted along it
# Chain of HOXA7 (Homo sapiens, UniProt P31268 116-202, W177C) (P31268 116-202 W177C): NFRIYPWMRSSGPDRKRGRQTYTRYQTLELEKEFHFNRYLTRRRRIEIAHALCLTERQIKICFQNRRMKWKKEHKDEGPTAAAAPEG
# Chain of HOXA7 (Homo sapiens, UniProt P31268 116-202) (P31268 116-202): as the sequence (P31268 116-202 W177C) above, with C62W counted along it
# Chain of SHOX (O15266 103-189 R173C): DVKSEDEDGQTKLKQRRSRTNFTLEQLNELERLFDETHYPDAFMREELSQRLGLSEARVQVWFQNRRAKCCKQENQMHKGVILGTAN
sequence,measurement,setting,value
CCTGACCC,binding signal,[1],"7.93 upbm affinity estimate (log intensity, higher = more binding, comparable within an allelic series)"
same,binding signal,[2],"8.77 upbm affinity estimate (log intensity, higher = more binding, comparable within an allelic series)"
same,binding signal,[3],"8.65 upbm affinity estimate (log intensity, higher = more binding, comparable within an allelic series)"
same,binding signal,[4],"7.87 upbm affinity estimate (log intensity, higher = more binding, comparable within an allelic series)"
same,binding signal,[5],"8.66 upbm affinity estimate (log intensity, higher = more binding, comparable within an allelic series)"
GGCCCCCC,binding signal,[1],"7.99 upbm affinity estimate (log intensity, higher = more binding, comparable within an allelic series)"
same,binding signal,[2],"8.33 upbm affinity estimate (log intensity, higher = more binding, comparable within an allelic series)"
same,binding signal,[6],"8.65 upbm affinity estimate (log intensity, higher = more binding, comparable within an allelic series)"
same,binding signal,[7],"8.57 upbm affinity estimate (log intensity, higher = more binding, comparable within an allelic series)"
same,binding signal,[8],"8.65 upbm affinity estimate (log intensity, higher = more binding, comparable within an allelic series)"
same,binding signal,[9],"8.56 upbm affinity estimate (log intensity, higher = more binding, comparable within an allelic series)"
same,binding signal,[10],"8.73 upbm affinity estimate (log intensity, higher = more binding, comparable within an allelic series)"
same,binding signal,[11],"8.77 upbm affinity estimate (log intensity, higher = more binding, comparable within an allelic series)"
same,binding signal,[12],"8.57 upbm affinity estimate (log intensity, higher = more binding, comparable within an allelic series)"
same,binding signal,[13],"8.61 upbm affinity estimate (log intensity, higher = more binding, comparable within an allelic series)"
same,binding signal,[3],"8.39 upbm affinity estimate (log intensity, higher = more binding, comparable within an allelic series)"
same,binding signal,[14],"8.85 upbm affinity estimate (log intensity, higher = more binding, comparable within an allelic series)"
same,binding signal,[4],"7.93 upbm affinity estimate (log intensity, higher = more binding, comparable within an allelic series)"
same,binding signal,[15],"8.73 upbm affinity estimate (log intensity, higher = more binding, comparable within an allelic series)"
same,binding signal,[16],"8.56 upbm affinity estimate (log intensity, higher = more binding, comparable within an allelic series)"
same,binding signal,[17],"8.69 upbm affinity estimate (log intensity, higher = more binding, comparable within an allelic series)"
same,binding signal,[18],"8.78 upbm affinity estimate (log intensity, higher = more binding, comparable within an allelic series)"
same,binding signal,[5],"8.36 upbm affinity estimate (log intensity, higher = more binding, comparable within an allelic series)"
ACTCATTA,binding signal,[1],"13 upbm affinity estimate (log intensity, higher = more binding, comparable within an allelic series)"
same,binding signal,[19],"11.6 upbm affinity estimate (log intensity, higher = more binding, comparable within an allelic series)"
same,binding signal,[20],"10.7 upbm affinity estimate (log intensity, higher = more binding, comparable within an allelic series)"
same,binding signal,[21],"12.4 upbm affinity estimate (log intensity, higher = more binding, comparable within an allelic series)"
same,binding signal,[22],"11.7 upbm affinity estimate (log intensity, higher = more binding, comparable within an allelic series)"
same,binding signal,[23],"13 upbm affinity estimate (log intensity, higher = more binding, comparable within an allelic series)"
same,binding signal,[24],"12.1 upbm affinity estimate (log intensity, higher = more binding, comparable within an allelic series)"
same,binding signal,[4],"13.6 upbm affinity estimate (log intensity, higher = more binding, comparable within an allelic series)"
same,binding signal,[25],"9.29 upbm affinity estimate (log intensity, higher = more binding, comparable within an allelic series)"
same,binding signal,[26],"13.5 upbm affinity estimate (log intensity, higher = more binding, comparable within an allelic series)"
same,binding signal,[27],"13.8 upbm affinity estimate (log intensity, higher = more binding, comparable within an allelic series)"
same,binding signal,[28],"13.2 upbm affinity estimate (log intensity, higher = more binding, comparable within an allelic series)"
same,binding signal,[29],"13.1 upbm affinity estimate (log intensity, higher = more binding, comparable within an allelic series)"
same,binding signal,[30],"10.9 upbm affinity estimate (log intensity, higher = more binding, comparable within an allelic series)"
same,binding signal,[31],"11.7 upbm affinity estimate (log intensity, higher = more binding, comparable within an allelic series)"
same,binding signal,[32],"12.6 upbm affinity estimate (log intensity, higher = more binding, comparable within an allelic series)"
same,binding signal,[33],"13.1 upbm affinity estimate (log intensity, higher = more binding, comparable within an allelic series)"
TCCATTAA,binding signal,[1],"13 upbm affinity estimate (log intensity, higher = more binding, comparable within an allelic series)"
same,binding signal,[19],"11.7 upbm affinity estimate (log intensity, higher = more binding, comparable within an allelic series)"
same,binding signal,[2],"9.97 upbm affinity estimate (log intensity, higher = more binding, comparable within an allelic series)"
same,binding signal,[20],"10.5 upbm affinity estimate (log intensity, higher = more binding, comparable within an allelic series)"
same,binding signal,[34],"11.2 upbm affinity estimate (log intensity, higher = more binding, comparable within an allelic series)"
same,binding signal,[35],"9.96 upbm affinity estimate (log intensity, higher = more binding, comparable within an allelic series)"
same,binding signal,[24],"11.9 upbm affinity estimate (log intensity, higher = more binding, comparable within an allelic series)"
same,binding signal,[4],"13.6 upbm affinity estimate (log intensity, higher = more binding, comparable within an allelic series)"
same,binding signal,[27],"13.7 upbm affinity estimate (log intensity, higher = more binding, comparable within an allelic series)"
same,binding signal,[28],"12.8 upbm affinity estimate (log intensity, higher = more binding, comparable within an allelic series)"
same,binding signal,[5],"11.5 upbm affinity estimate (log intensity, higher = more binding, comparable within an allelic series)"
same,binding signal,[29],"12.2 upbm affinity estimate (log intensity, higher = more binding, comparable within an allelic series)"
same,binding signal,[36],"8.72 upbm affinity estimate (log intensity, higher = more binding, comparable within an allelic series)"
same,binding signal,[31],"11.4 upbm affinity estimate (log intensity, higher = more binding, comparable within an allelic series)"
same,binding signal,[33],"12.2 upbm affinity estimate (log intensity, higher = more binding, comparable within an allelic series)"
same,binding signal,[37],"11.7 upbm affinity estimate (log intensity, higher = more binding, comparable within an allelic series)"
